High-throughput results (PubChem)
Compounds with a hit are over-represented: about 3.4% of the library has one in this group of screens.
Mcl1-Noxa inh: Mcl-1/Noxa interaction inhibition | 1.5% of 220,000 active | AID 1022 | TR-FRET Mcl-1/Noxa peptide binding, 2 h | inhibition, % at 21.7 µM;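 active = compounds that cut the protein-peptide binding signal by more than 50% relative to plate controls in a single-dose test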;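 note: His-tagged Mcl-1 with rhodamine Noxa BH3 peptide and terbium anti-His antibody; 0% = Mcl-1 plus Noxa peptide wells and 100% = peptide-only wells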
Mcl-1 Bim block: human Bim-Mcl-1 interaction inhibition | inhibition, % at 10 µM | 0.1% of 190,000 active | Bead-based flow cytometry, Bim peptide-Mcl-1 binding | Q07820; in the data active = inhibition above about 40%;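 note: 0% = no compound tracer wells and 100% = peptide blocker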
Mcl1 Bid PPI: disrupts binding of human Mcl-1 to Bid peptide. Q07820. TR-FRET Mcl-1/Bid-Dy647 peptide binding, 1536-well. inhibition, % at 21.7 µM. 0.97% of 220,000 active. AID 1021;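 active = compounds that cut the binding signal by more than half at the single screening dose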;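 note: His-tagged Mcl-1 with europium anti-His antibody binding Bid BH3 peptide; 0% = Mcl-1 plus peptide wells and 100% = peptide-only wells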
NCF1 inh: blocks human p47phox regulatory protein of NADPH oxidases | P14598 | p47phox/p22phox peptide binding, fluorescence polarization, 2 h | 0.53% of 220,000 active | inhibition, % at 24.7 µM;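 active = inhibition above about 30%, limit read from the data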;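 note: 0% = p47phox with labelled peptide and 100% = labelled peptide alone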
Target sequence (P14598 whole entry, looked up): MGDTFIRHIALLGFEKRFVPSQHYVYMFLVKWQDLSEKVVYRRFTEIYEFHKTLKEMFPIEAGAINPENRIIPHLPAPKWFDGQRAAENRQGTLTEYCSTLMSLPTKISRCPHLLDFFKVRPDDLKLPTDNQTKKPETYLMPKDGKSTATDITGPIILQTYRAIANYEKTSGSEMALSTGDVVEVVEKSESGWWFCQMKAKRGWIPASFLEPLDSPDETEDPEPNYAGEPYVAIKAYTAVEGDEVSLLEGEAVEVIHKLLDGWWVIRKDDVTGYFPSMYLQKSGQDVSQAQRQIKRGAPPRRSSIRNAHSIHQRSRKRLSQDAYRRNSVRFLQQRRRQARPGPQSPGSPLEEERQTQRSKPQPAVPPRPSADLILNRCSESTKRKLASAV
m-calpain inh: inhibitors of pig calpain II. 0.37% of 220,000 active. inhibition, % at 16 µM. purified calpain II, fluorogenic peptide substrate, 30 min. AID 1236;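 active = inhibition above about 50%, limit read from the data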
14-3-3 Bad PPI: disrupts binding of bovine 14-3-3 zeta to phospho-Bad peptide | P63103 | TR-FRET 14-3-3zeta/Dy647-pBad peptide displacement, 1 h | inhibition, % at 21.7 µM | 0.71% of 220,000 active;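 active = inhibition above about 70%, limit read from the data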;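 note: 0% = full 14-3-3 plus peptide FRET controls and 100% = background without 14-3-3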
* marks the source's active call; other numbers are inactive results; · = not tested or not shown; [ ] = remark or other dose.

SMILES	Mcl1-Noxa inh	Mcl-1 Bim block	Mcl1 Bid PPI	NCF1 inh	m-calpain inh	14-3-3 Bad PPI
CC(C)CC(=O)Nc1ccc(C(=O)CN2CCC(C)CC2)cc1	20	-4	-58	-12	-47	-5
COc1ccc(/C=C2\SC(=O)N(CC(=O)NNC(=O)c3ccccc3O)C2=O)cc1	53*	-2	48	15	-50	62
O=C(COC(=O)c1cncc(Br)c1)NCc1ccco1	56*	-1	-30	0	-46	0
CSc1nc(=S)c2[nH]c(=S)[nH]c2[nH]1	51*	·	-61	17	15	16
C=C(C)Cn1c(C)cc(C)c(S(=O)(=O)c2cccc(C)c2)c1=O	11	-1	8	1	35	-5
CC(C)(C)c1csc(N/N=C/c2cccnc2)n1	22	-2	-33	-1	51*	2
COc1ccccc1C(=O)O/N=C(/C)c1ccc(N2C(=O)C3CCCCC3C2=O)cc1 (stereo unspecified)	18	-1	2	7	54*	-2
C/C(=N\NC(=O)COc1ccc(C)cc1Br)c1cc([N+](=O)[O-])cs1	-33	0	-27	32*	-25	-6
CN(C)[C@@H]1C(=O)C(C(=O)NCN2CCCC2)=C(O)[C@@]2(O)C(=O)C3=C(O)c4c(O)cccc4[C@@](C)(O)C3CC12 (stereo partly specified)	103*	22	87*	9	-47	85*
c1ccc(-n2cccc2CNC2CCCCC2)cc1	13	0	-10	-1	-8	70*
O=C1/C(=C/c2cccs2)Sc2ccccc21	38	75*	10	-1	12	-9
COc1ccc(C2/C=C\CN(C(=O)C3CCCC3)[C@H](Cc3ccccc3)C(=O)N2Cc2ccc(F)cc2)cc1 (stereo partly specified)	-13	·	-37	-24	0	-5
CC(=O)C1=C(C)NC2=C(C(=O)c3ccccc32)C1c1ccccc1 (stereo unspecified)	12	-2	-17	-10	9	-31
CCOc1cc(/C=N/N=C2/NC(=O)C(CC(=O)O)S2)ccc1OCc1ccc(Cl)cc1Cl (stereo unspecified)	55*	3	-56	-21	-95	55
CCCCCCC(=O)N/N=C(\C)Cc1ccccc1	70*	-3	-14	-14	22	-3
N#Cc1ccc(C(=O)OCC(=O)Nc2ccc(S(N)(=O)=O)cc2)cc1	5	·	5	-12	-29	-2
CCOCCCNC(=S)Nc1cc(C)cc(C)c1	17	-2	-40	-11	25	-9
COc1cc(/C=C2\SC(=O)N(CC(=O)Nc3cccc(C)c3)C2=O)cc([N+](=O)[O-])c1O	59*	-1	-18	-18	-32	2
NC(=NCc1ccc2c(c1)OCO2)NC(=O)c1ccccc1	9	-1	7	-12	-29	77*
C/C(N)=C(/C#N)C(=O)COC(=O)CNC(=O)c1ccc(Cl)cc1Cl	19	0	-33	0	4	1
Cc1nnc(NC(=O)CSc2ccc(-c3ccco3)nn2)s1	56*	4	-56	-3	-78	0
CN(C)c1ccc(/C=C2\SC(=O)N(CC(O)Cn3c4ccccc4c4ccccc43)C2=O)cc1 (stereo unspecified)	-2	6	-8	-88	-15	17
CCC(C)[C@@H](NC(=O)OC(C)(C)C)c1nnc(S(=O)(=O)Cc2cccc(C)c2)o1 (stereo partly specified)	1	-1	-35	60*	18	5
Cc1ccc2[nH]c(C(=O)O)c(NC(=O)[C@@H]3C[C@@H]3c3ccccc3)c2c1	28	·	-11	113*	-12	-15
CCOc1cc(C(=O)Nc2ccccc2F)cc(Br)c1OCC	4	12	-9	-7	28	-2
SMILES	Mcl1-Noxa inh	Mcl-1 Bim block	Mcl1 Bid PPI	NCF1 inh	m-calpain inh	14-3-3 Bad PPI
Cn1c(=O)c2c(nc(OCc3ccc4c(c3)OCO4)n2Cc2ccccc2Cl)n(C)c1=O	3	-4	51*	15	-9	4
CCNS(=O)(=O)c1ccc2c(c1)n(C)c(=O)n2C	-1	-1	5	-1	17	-8
CCOc1ccc(C(=O)Nc2cc(-c3nc4ccccc4[nH]3)ccc2C)cc1[N+](=O)[O-]	3	-2	-5	-21	-124	75*
COc1ccc(C(=O)/C=C/C(=O)N(Cc2ccccc2OC)C(C(=O)NC2CCCCC2)c2ccncc2)c(O)c1 (stereo unspecified)	1	-3	-33	-8	-18	9
CCCN1CCc2c(sc(NC(=S)NC(=O)c3ccccc3)c2C#N)C1	38	-5	-13	-16	-14	90*
COc1cccc(C2SCC(=O)N2c2ccc(Br)cc2)c1OC (stereo unspecified)	3	-2	-11	-8	9	12
N#Cc1cc2c(nc1SC1CCCCC1O)CCCC2 (stereo unspecified)	1	0	-24	-12	6	-9
CC1(C)CC(CCNC(=O)CCl)(c2ccccc2)CCO1 (stereo unspecified)	-6	·	-1	-8	-18	1
Cc1cccc(-c2n[nH]c(=S)n2C)c1	13	-4	-29	-1	31	-1
CCN1CCN(Cc2ccc(NC(=O)c3ccc(C)c(NC(=O)c4c[nH]c5cc(C(F)(F)F)ccc5c4=O)c3)cc2C(F)(F)F)CC1	-78	·	-5	73*	-104	-85
COCCn1nnnc1CN1CCOCC1	34	1	29	-9	-15	75*
O=C(Nc1ccc(Cl)c([N+](=O)[O-])c1)c1ccncc1	4	-2	2	-9	-8	-4
CN(C)CCC1Sc2ccccc2Oc2ccccc21 (stereo unspecified)	25	2	58*	-12	-13	66
O=C(NNc1c2ccccc2nc2ccccc12)c1cccc(O)c1	46	-10	-39	-25	1	-17
CC(C)c1cc(N=NC(N)=O)cc(C(C)C)c1O	-10	-2	-23	-10	-8	-8
O=C1Cc2ccccc2C(c2ccccc2)N1 (stereo unspecified)	-12	0	-13	0	7	79*
CCN1CCN(CCNC(=O)c2ccc(/C=C3\Sc4ccccc4N(Cc4ccccc4F)C3=O)cc2)CC1	18	-2	-9	86*	-78	59
CC(C)c1nc(SCC(=O)Nc2c[nH]c(=O)[nH]c2=O)c2cnn(-c3ccccc3)c2n1	-46	-2	-35	1	-71	62
CCOC(=O)Cc1cc(=O)n2[nH]cc(-c3cccc(Br)c3)c2n1	-1	-3	-28	-12	-207	-24
CCOCCOC(=O)c1ccc(-n2cncn2)nc1	10	-2	-14	-5	11	5
Cn1c(=O)c2c(nc(NCc3ccccc3)n2C)n(C)c1=O	25	0	-56	-20	17	-12
O=C(Cn1nc(C(F)(F)F)c2c1CCCC2)NCc1ccco1	-2	1	98*	-12	11	3
Cc1ccc(NCC(=O)N/N=C/c2ccncc2)cc1	13	1	-69	-14	-26	-7
